# System: Caenorhabditis elegans dauer (daf-2(e1370))
# Experiment: proportion of mobile C. elegans dauer larvae relative to DMSO control (fraction of DMSO control); higher = more viable, less nematicidal, active = 0.63 or less; extreme values may be limits of the assay
# Settings: 60 µM; 5 days; temperature: 20 °C
# Description: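 DODA library (846 commercial 1,3,4- and 1,2,4-oxadiazole compounds plus commercial nematicide controls) screened at a single dose of 60 µM (0.6% DMSO) in 96-well plates, two biological replicates. Read-outs: C. elegans N2 L1 survival/reproduction score at day 6, 20 °C (0: 0-10 worms, 1: 11-20, 2: 21-50, 3: >50, 4: overgrown/starved). C. elegans daf-2 dauer, D. dipsaci and M. hapla J2 mobility at day 5, 20 °C, and P. penetrans mobility at day 5, 20 °C, each relative to DMSO controls. M. hapla egg hatching at day 12, 25 °C, relative to the mean of 8 DMSO wells on the same plate.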
row,SMILES,proportion of mobile C. elegans dauer larvae
1,CCOc1nc(-c2ccc(C)cc2)ccc1-c1noc(-c2ccco2)n1,1 (inactive)
2,CNC(=O)c1ccccc1-c1nc(-c2ccccc2Cl)no1,1 (inactive)
3,N#Cc1ccccc1CSc1nnc(-c2ccco2)o1,0.85 (inactive)
4,Fc1cccc(-c2nc(-c3cccnc3)no2)c1,1 (inactive)
5,Cc1cc(C)c(CSc2nnc(-c3ccccc3)o2)c(C)c1,1 (inactive)
6,O=C(CSc1nnc(-c2ccco2)o1)Nc1ccc(Br)cn1,1 (inactive)
7,Clc1cccc(-c2nc(-c3ccncc3)no2)c1,1 (inactive)
8,N#Cc1ccccc1NC(=O)CSc1nnc(-c2ccccc2)o1,1 (inactive)
9,Clc1ccc(-c2nc(-c3ccncc3)no2)c(Cl)c1,1 (inactive)
10,Cc1ccc(NC(=O)CSc2nnc(-c3ccncc3)o2)cc1Cl,1 (inactive)
11,O=C(Nc1ccc(-c2noc(COc3ccccc3Cl)n2)cc1)c1ccccn1,1 (inactive)
12,COc1ccc(-c2noc(-c3ccccc3C(=O)Nc3cccc(C)c3C)n2)cc1,1 (inactive)
13,COc1ccccc1-c1noc(-c2ccccc2C)n1,1 (inactive)
14,Clc1ccc(SCc2nc(-c3ccccn3)no2)cc1,0.5 (active)
15,CC(C)Oc1ccc(-c2nc(-c3ccccn3)no2)cc1,0.0263 (active)
16,CC(=O)c1cccc(NC(=O)CSc2nnc(-c3ccccc3)o2)c1,1 (inactive)
17,CCOc1nc(C)ccc1-c1noc(-c2cccc(C)c2)n1,1 (inactive)
18,COc1cccc(NC(=O)CSc2nnc(-c3ccc(C)cc3)o2)c1,1 (inactive)
19,Brc1cccc(-c2nc(-c3ccncc3)no2)c1,1 (inactive)
20,Brc1ccc(-c2noc(COc3ccccc3)n2)cc1,1 (inactive)

row,SMILES,proportion of mobile C. elegans dauer larvae
1,COc1ccc(-c2nnc(SCC(=O)Nc3ccccc3C(C)C)o2)cc1,1 (inactive)
2,CCCCC(=O)Nc1ccccc1-c1nc(-c2ccncc2)no1,1 (inactive)
3,CN(C)C(=O)c1ccccc1-c1nc(-c2ccccc2Cl)no1,1 (inactive)
4,CC1CCN(C(=O)CSc2nnc(-c3cccc(Cl)c3)o2)CC1,1 (inactive)
5,CC(C)Oc1ccc(-c2nc(-c3cccnc3)no2)cc1,0 (active)
6,Cc1ccc(-c2nc(-c3ccccn3)no2)cc1C,1 (inactive)
7,Fc1ccc(CSc2nnc(-c3ccccn3)o2)cc1,1 (inactive)
8,Clc1ccccc1-c1noc(-c2ccccc2Cl)n1,1 (inactive)
9,C=CCSc1nnc(-c2ccc(Br)cc2)o1,1 (inactive)
10,Cc1ccc(OCc2nc(-c3ccc(Br)o3)no2)cc1C,1 (inactive)
11,O=C(CSc1nnc(-c2ccccc2)o1)OCc1ccccc1,1 (inactive)
12,O=C(CSc1nnc(-c2ccccc2)o1)NCc1ccccc1,1 (inactive)
13,Cc1ccc(-c2noc(CSc3nc(C)cc(C)n3)n2)cc1,1 (inactive)
14,Clc1ccc(-c2nnc(SCc3ccccc3)o2)cc1,1 (inactive)
15,COc1ccc(-c2noc(-c3ccccc3C(=O)Nc3ccc(NC(C)=O)cc3)n2)cc1,1 (inactive)
16,Clc1ccc(OCc2nc(-c3cccs3)no2)cc1,1 (inactive)
17,Cc1ccc(OCc2nc(-c3ccc(Cl)cc3)no2)cc1,1 (inactive)
18,COc1nc(-c2ccccc2)ccc1-c1noc(-c2ccccc2C)n1,1 (inactive)
19,NC(=O)COc1ccccc1-c1nc(-c2ccccc2Cl)no1,1 (inactive)
20,Clc1ccccc1-c1nc(-c2ccc3c(c2)OCO3)no1,1 (inactive)

# Source: the supplement of paper PMC11219838
